Active and inactive are the calls of the source.
Columns and labels:
[1] = system: Human papillomavirus type 1a protein E7 (residues 44-93); experiment: HPV1a E7 fragment binders on microarrays, primary screen, biochemical, small-molecule microarray, residues 44-93, 635 nm fluorescence (AID 1108); conditions: small-molecule microarray binding, fluorescence 635 nm; higher = more signal;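 further: E7 fragment applied at 1 µg/mL in TBST for 1 h at 4 C; score combines spot fluorescence with its signal to noise ratio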
[2] = modulators of HCV replicon luciferase signal, primary screen, HCV replication inhibitor project, Huh7 cells, luciferase reporter (AID 1109); conditions: 48 h, higher = more signal;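 further: huh7 hepatoma cells harbouring a luciferase neomycin HCV replicon reporter; luciferase luminescence as measure of HCV replicon replication; test concentration not given here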
[3] = molecular target: Left-right determination factor 2 (Homo sapiens) (UniProt O00292); experiment: LEFTY2 binders on small-molecule microarrays, primary screen, biochemical, small-molecule microarray, 635 nm fluorescence scan (AID 1110); conditions: LEFTY2 binding, higher = more signal
[4] = molecular target: Calmodulin-1 (Homo sapiens) (UniProt P0DP23); experiment: CALM1 binders on microarrays, EGTA buffer, profiling panel, biochemical, small-molecule microarray, Cy5-labelled CALM1 (AID 1111); conditions: Cy5-CALM1 binding fluorescence, higher = more signal;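 further: labelled calmodulin applied in Tris saline Tween buffer holding calcium plus EGTA and DTT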
[5] = molecular target: Calmodulin-1 (Homo sapiens) (UniProt P0DP23); experiment: calcium-bound CALM1 binders on microarrays, profiling panel, artefact control for SMM control-protein annotation, biochemical, small-molecule microarray, Cy5-labelled CALM1, plus calcium (AID 1112); conditions: Cy5-CALM1 binding fluorescence, higher = more signal;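 further: score merges spot fluorescence with signal to noise from triplicate slides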
[6] = small-molecule microarray binders of probe aWnt5a, primary screen, biochemical, biotinylated probe, 635/667 nm fluorescence (AID 1113); conditions: higher = more signal;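 further: score merges 667 nm fluorescence intensity with signal-to-noise per printed feature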
[7] = small-molecule microarray binders of probe aShh, primary screen, biochemical, biotinylated probe, 635/667 nm fluorescence (AID 1114); conditions: higher = more signal;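 further: probe is biotin-labelled aShh protein from a stem cell growth factor screen; measures binding of labelled protein to compounds printed on the slide; score merges feature fluorescence at 667 nm with signal-to-noise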
[8] = small-molecule microarray binders of probe aNog, primary screen, biochemical, biotinylated probe, 635/667 nm fluorescence (AID 1115); conditions: higher = more signal;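 further: probe is biotinylated aNog protein used at 0.15 µg/mL for 1 h at 4 C; z-score combines 667 nm fluorescence of each spot with its signal to noise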
[9] = molecular target: Torsin-1A-interacting protein 1 (Homo sapiens) (UniProt Q5JTV8); experiment: LAP1 binders from COS7 cell lysate, primary screen, small-molecule microarray, 635/667 nm fluorescence (AID 1116); conditions: COS7-hLAP1 lysate binding, 635 nm fluorescence, higher = more signal
[10] = molecular target: Alpha-bungarotoxin (Bungarus multicinctus) (UniProt P60615); experiment: alpha-bungarotoxin binders on microarray, profiling panel, artefact control for SMM control protein annotation, biochemical, small-molecule microarray, Alexa647 label, 635/667 nm fluorescence (AID 1117); conditions: alpha-BTX-A647 binding fluorescence, higher = more signal
Albumin (Bos taurus) = Albumin (Bos taurus) (UniProt P02769); experiment: bovine serum albumin binders on microarray, profiling panel, artefact control for SMM control protein annotation, biochemical, small-molecule microarray, Alexa647 label, 635/667 nm fluorescence (AID 1118); conditions: BSA-A647 binding, fluorescence 635 nm, higher = more signal;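 further: score merges 667 nm emission intensity and signal-to-noise per printed compound spot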
[11] = small-molecule microarray binders of probe aXIP, primary screen, biochemical, NeuroSMM set, 635/667 nm fluorescence (AID 1119); conditions: higher = more signal, called active from +8 up or from −8 down;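 further: probe is the protein aXip251-270 applied at 1 µg/mL to compound-printed slides; binding of probe to printed compounds measured as 667 nm fluorescence plus signal to noise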
[12] = small-molecule binders of probe aNOTCH3, primary screen, biochemical, small-molecule microarray, 635/667 nm fluorescence (AID 1120); conditions: higher = more signal;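 further: probe is a biotin-tagged antibody raised against NOTCH3 rather than NOTCH3 protein; score merges spot fluorescence near 667 nm with spot signal to noise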
[13] = small-molecule binders of probe aNOTCH2, primary screen, biochemical, small-molecule microarray, 635/667 nm fluorescence (AID 1121); conditions: higher = more signal;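 further: score merges feature fluorescence read at 667 nm with its signal to noise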
[14] = molecular target: Carbonic anhydrase 2 (Homo sapiens) (UniProt P00918); experiment: CAII small-molecule binders, profiling panel, biochemical, small-molecule microarray, Alexa647-labelled CAII (AID 1122); conditions: CAII-A647 binding fluorescence, higher = more signal
[15] = COS7 lysate on small-molecule microarray, probe aHis, 635 nm (AID 1123); conditions: COS7 cell lysate, fluorescence, higher = more signal;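 further: z-score combines 667nm fluorescence intensity with signal-to-noise per printed compound spot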
[16] = compound binding in COS7 lysate, probe aLAP1, primary screen, cell lysate, small-molecule microarray (AID 1124); conditions: probe aLAP1, fluorescence, higher = more signal;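 further: lysate comes from COS7 cells expressing LAP1 and is applied at 0.3 µg/mL; score merges spot fluorescence near 667 nm with signal-to-noise over triplicate slides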
Sam68 (KHDRBS1) = experiment: Sam68 small-molecule binders, primary screen, biochemical, small-molecule microarray, 635 nm fluorescence (AID 1125); conditions: small-molecule microarray binding, higher = more signal;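 further: score merges 667 nm channel intensity with signal to noise over triplicate slides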
[17] = system: Chordin-like protein 2 (CHRDL2); experiment: CHRDL2 small-molecule binders, primary screen, biochemical, small-molecule microarray, 635 nm fluorescence (AID 1126); conditions: small-molecule microarray binding, fluorescence 635 nm; higher = more signal;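 further: printed compound slides probed with Chrdl2 protein at 4 µg/mL for 1 h at 4 C; score merges 667 nm emission intensity with signal to noise over three replicate slides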
[18] = molecular target: Concanavalin-A (Canavalia ensiformis) (UniProt P02866); experiment: ConA small-molecule binders, primary screen, artefact control for SMM control protein annotation, biochemical, small-molecule microarray, Alexa647 label, 635 nm (AID 1127); conditions: ConA-A647 binding fluorescence, higher = more signal;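 further: z combines 667 nm emission intensity with signal-to-noise across three replicate slides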
Sequence of Concanavalin-A (Canavalia ensiformis) (P02866 whole entry, looked up): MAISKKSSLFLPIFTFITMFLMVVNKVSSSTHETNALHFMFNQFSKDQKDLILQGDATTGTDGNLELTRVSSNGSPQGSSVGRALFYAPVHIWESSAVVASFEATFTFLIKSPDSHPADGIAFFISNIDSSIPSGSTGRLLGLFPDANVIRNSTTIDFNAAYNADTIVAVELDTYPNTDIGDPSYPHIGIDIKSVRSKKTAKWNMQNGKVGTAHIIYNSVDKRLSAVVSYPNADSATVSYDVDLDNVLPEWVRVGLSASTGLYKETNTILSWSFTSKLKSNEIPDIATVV

Sequence of Left-right determination factor 2 (Homo sapiens) (O00292 whole entry, looked up): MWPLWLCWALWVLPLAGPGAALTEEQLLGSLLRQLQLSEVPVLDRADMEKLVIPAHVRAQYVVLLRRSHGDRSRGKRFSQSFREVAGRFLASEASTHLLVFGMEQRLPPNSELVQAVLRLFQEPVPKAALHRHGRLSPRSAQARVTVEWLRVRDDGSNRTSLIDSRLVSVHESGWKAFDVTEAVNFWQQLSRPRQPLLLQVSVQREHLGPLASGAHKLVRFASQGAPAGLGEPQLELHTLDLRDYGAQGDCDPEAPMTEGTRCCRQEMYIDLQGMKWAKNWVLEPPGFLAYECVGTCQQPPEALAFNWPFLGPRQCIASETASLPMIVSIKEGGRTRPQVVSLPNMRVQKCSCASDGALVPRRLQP
Sequence of Torsin-1A-interacting protein 1 (Homo sapiens) (Q5JTV8 whole entry, looked up): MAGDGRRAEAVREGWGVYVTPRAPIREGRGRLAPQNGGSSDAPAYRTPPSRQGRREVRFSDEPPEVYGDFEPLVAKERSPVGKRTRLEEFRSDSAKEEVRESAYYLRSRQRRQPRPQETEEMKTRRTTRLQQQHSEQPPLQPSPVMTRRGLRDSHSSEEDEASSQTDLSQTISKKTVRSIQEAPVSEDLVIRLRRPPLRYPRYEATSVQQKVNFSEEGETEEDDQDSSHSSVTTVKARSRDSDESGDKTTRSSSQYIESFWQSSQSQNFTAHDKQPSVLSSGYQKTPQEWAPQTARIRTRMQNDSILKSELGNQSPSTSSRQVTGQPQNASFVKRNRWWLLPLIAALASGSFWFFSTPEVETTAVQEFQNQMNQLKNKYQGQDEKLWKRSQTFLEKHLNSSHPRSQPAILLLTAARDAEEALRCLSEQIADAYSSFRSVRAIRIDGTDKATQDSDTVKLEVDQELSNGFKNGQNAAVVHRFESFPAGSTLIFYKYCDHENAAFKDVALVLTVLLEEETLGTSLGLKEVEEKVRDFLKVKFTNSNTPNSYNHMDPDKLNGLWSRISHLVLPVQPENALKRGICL
Sequence of Albumin (Bos taurus) (P02769 whole entry, looked up): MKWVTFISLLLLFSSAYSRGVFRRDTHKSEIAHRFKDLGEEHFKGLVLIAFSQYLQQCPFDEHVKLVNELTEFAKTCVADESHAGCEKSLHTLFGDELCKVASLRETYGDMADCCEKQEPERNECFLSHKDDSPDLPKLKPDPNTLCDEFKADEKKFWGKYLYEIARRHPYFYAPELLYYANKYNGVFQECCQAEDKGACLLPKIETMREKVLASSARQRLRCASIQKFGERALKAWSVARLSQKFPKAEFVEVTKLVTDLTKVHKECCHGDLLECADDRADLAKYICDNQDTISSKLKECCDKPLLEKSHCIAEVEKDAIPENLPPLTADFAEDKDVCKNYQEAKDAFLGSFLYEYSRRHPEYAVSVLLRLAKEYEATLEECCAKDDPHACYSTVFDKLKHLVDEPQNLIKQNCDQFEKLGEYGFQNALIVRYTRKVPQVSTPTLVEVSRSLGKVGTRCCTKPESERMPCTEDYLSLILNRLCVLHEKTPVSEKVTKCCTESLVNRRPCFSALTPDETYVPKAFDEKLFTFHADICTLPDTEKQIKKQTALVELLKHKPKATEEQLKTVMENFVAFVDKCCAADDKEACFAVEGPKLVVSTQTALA
Sequence of Alpha-bungarotoxin (Bungarus multicinctus) (P60615 whole entry, looked up): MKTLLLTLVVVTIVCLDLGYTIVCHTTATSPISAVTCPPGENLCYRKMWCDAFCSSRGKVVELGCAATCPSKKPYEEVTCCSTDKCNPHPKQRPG

SMILES | composite z-score [1] | z-score [2] | composite z-score [3] | composite z-score [4] | composite z-score [5] | composite z-score [6] | composite z-score [7] | composite z-score [8] | composite z-score [9] | composite z-score [10] | composite z-score (Albumin (Bos taurus)) | composite Z-score [11] | composite z-score [12] | composite z-score [13] | composite z-score [14] | composite z-score [15] | composite z-score [16] | composite z-score (Sam68 (KHDRBS1)) | composite z-score [17] | composite z-score [18]
COc1ccc(C(O)C2C=CC3C(=O)N(c4ccccc4)C(=O)C3N2Nc2ccccc2)cc1 (stereo not given) | 1.39 | -0.454 | -0.13 | 0.553 | 0.147 | 0.0102 | -0.0243 | 0.36 | 0.272 | 2.13 | 1.01 | -0.135 (inactive) | 0.331 | -0.0501 | 0.781 | 2.89 | 0.326 | 1.17 | -0.154 | 1.14
COc1cc(CO)cc(I)c1O[C@H]1C=C(C(=O)NCCO)C[C@@H](NCC2CCCCC2)[C@@H]1O | 0.552 | -1.58 | 0.392 | -0.11 | -0.197 | -0.0512 | 0.0639 | -0.319 | 0.164 | 0.394 | 0.0439 | -0.442 (inactive) | 0.107 | -0.104 | 0.681 | 1.14 | -0.102 | 0.408 | 0.168 | 0.324
COc1cc(C(O)C2C=CC3C(=O)N(Cc4ccccc4)C(=O)C3N2n2cnnc2)cc(OC)c1OC (stereo not given) | 0.335 | 0.312 | 0.109 | 0.409 | 0.0996 | 0.0751 | 0.543 | 0.266 | 0.88 | 0.971 | 0.578 | -0.0603 (inactive) | 0.401 | 0.202 | 0.686 | 1.1 | 1.01 | 0.462 | -0.141 | 0.458
NCCCCCNC(=O)[C@H]1C[C@H]2C(=O)N[C@@H](Cc3ccccc3)C(=O)N2[C@H]1c1ccc(O)cc1 | 1.05 | 0.0505 | 0.202 | 2.24 | 1.14 | 0.183 | 0.596 | 0.859 | 0.456 | 0.949 | 0.819 | 0.491 (inactive) | 0.248 | 0.197 | 0.487 | 1.23 | 1.23 | 1.28 | 0.518 | 1.08
O=C(O)[C@@H]1C[C@@H]2C(=O)N3CCC[C@H]3C(=O)N2[C@@H]1c1cccc(OCCO)c1 | 1.49 | -0.444 | 1.56 | 1.69 | 0.815 | 0.94 | 2.65 | 3.05 | 3.85 | 2.99 | 0.778 | 2.44 (inactive) | 1.56 | 1.07 | 0.849 | 4.04 | 1.04 | 1.33 | 1.11 | 1.24
